Rows were chosen to be rich in hits. Some 19% of all compounds tested hit in one or more screens of this group.
TDP1 cell CPT – DT40-hTDP1 cell growth loss with CPT; Potency, µM (top dose mostly 46.2 µM), inactives show top-dose activity change, negative = growth inhibition, hits mostly inhibitors; chicken DT40 Tdp1-/-;hTDP1 cells + 20 nM CPT, ATP luminescence, 48 h; 420,000 tested, 12% active; note: nearly all actives have a fitted effect of over 55% in size
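Chicken DT40 Tdp1-/- cells stably complemented with human TDP1 were seeded at 400 cells/well in medium containing 20 nM camptothecin, exposed to pin-transferred compounds, and grown at 37 °C for at least 48 hr. Viability was read as ATP luminescence.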
TDP1 cell noCPT – qHTS for Inhibitors of human tyrosyl-DNA phosphodiesterase 1 (TDP1): qHTS in cells in absence of CPT; DT40 Tdp1-/- hTDP1 cells, no CPT, ATP luminescence, 48 h; Potency, µM (series often up to 46.2 µM), inactives show at the highest dose activity change, negative = growth inhibition, usual class: inhibitors; 420,000 tested, 15% active; AID 686978, 2013; note: nearly all actives have a fitted effect of over 55% in size
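Stably hTDP1-transfected Tdp1-null chicken DT40 cells were treated with library compounds minus camptothecin and grown for at least 48 hr at 37 °C, after which cellular ATP was quantified by luminescence.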
KB-V1 MDR tox – kills drug-selected multidrug resistant KB-V1 cells; KB-V1 MDR cells viability, CellTiter-Glo, 72 h; Potency, µM (titrated, usually from 46.1 µM), most hits filed as cytotoxic; 400,000 tested, 3.4% active; note: nearly all actives have a fitted effect of over 60% in size
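Potencies derive from concentration-effect curves fitted to normalized luminescence (CellTiter-Glo) of KB-V1 cells treated for 72 h at 37 degrees C in phenol-red-free DMEM containing 10% FBS.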
HT1080 IDH1KD tx – HT-1080 IDH1 knockdown cell toxicity (counter line); AID 686971; 360,000 tested, 2% active; HT-1080 IDH1 knockdown viability, ATP luminescence, 48 h; Potency, µM (doses to about 46.1 µM), without a hit: at the highest dose activity, negative = toxicity, hits mostly cytotoxic;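 note: 0% = DMSO wells and -100% = cell-free medium wells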
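In this qHTS, HT-1080 cells depleted of IDH1 are exposed for 48 h at 37 °C to compound titrations. Toxicity is scored from CellTiter-Glo luminescence, with DMSO as full viability and medium alone as none.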
KB-3-1 tox – kills parental KB-3-1 adenocarcinoma cells; KB-3-1 viability, CellTiter-Glo ATP luminescence, 72 h; Potency, µM (highest dose often 46.1 µM), usual class: cytotoxic; 400,000 tested, 1.4% active; AID 1347075; note: nearly all actives have a fitted effect of over 60% in size
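Luminescent ATP read-out (CellTiter-Glo) measures survival of drug-naive KB-3-1 cells after 72 h compound exposure at 37 °C. Titration series was screened from lowest to highest concentration, with DMSO vehicle plates as background controls.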
HT1080NT lethal – kills 2HG-producing HT-1080-NT fibrosarcoma cells; HT-1080-NT fibrosarcoma viability, CellTiter-Glo ATP luminescence, 48 h; Potency, µM (series often up to 46.1 µM), inactives show at the top dose activity, negative = less viability, usual class: cytotoxic; 360,000 tested, 1.6% active;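 note: NT is the 2HG producing partner of a matched IDH1 knockdown line; 0% = DMSO-treated cells and -100% = media-only wells without cells; nearly all actives have a fitted effect of over 55% in size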
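A 48-hour cytotoxicity screen used HT-1080-NT cells plated 2 hours before compound delivery. ATP-based CellTiter-Glo luminescence measured viability, normalized to DMSO and no-cell controls.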
* hit, by the source's call; i = inactive; ? = inconclusive; · = no result given; ! = not confirmed by another sample; [ ] = dose if it differs, or a comment. Calls come from the whole dose curve; as a rule, active = well fitted curve in the direction sought with a large enough effect; inconclusive = small, poorly fitted or top-dose-only effect, or another doubt; inactive = no such curve, though single readings can be large; an effect the other way counts as inactive or inconclusive. Unless noted, % is set by controls: 0 for no effect and ±100 for the full control effect; potency is the fitted concentration of half-maximal effect.

SMILES	TDP1 cell CPT	TDP1 cell noCPT	KB-V1 MDR tox	HT1080 IDH1KD tx	KB-3-1 tox	HT1080NT lethal
COc1cc2[nH]c(=O)n(CCC(=O)N3CCN(c4ccc(Cl)cc4)CC3)c(=O)c2cc1OC	-21%	-25%	i	·	i	·
C=C(C)COc1ccc(-c2ncncc2-c2ccccc2OC)c(O)c1	?	?	i	-13%	i	-14%
Cc1ccc(CSCCNC(=O)c2cccc([N+](=O)[O-])c2)cc1	?	?	18µM*	-2%	i	-1%
Cc1ccc(NC(=S)C2=C(O)c3sccc3N(C)S2(=O)=O)cc1	?	?	i	2%	i	-5%
Cc1ccc(N2CC(C(=O)N/N=C/c3c(F)cccc3Cl)CC2=O)cc1 (stereo not drawn)	-23%	?	i	-11%	i	-1%
COc1ccc(C(N)CCc2ccc(C)o2)cc1 (stereo not drawn)	?	18µM*	i	-12%	i	-12%
CCOc1c(C)cc(-c2ncccc2O)cc1C	?	-7%	13µM*!	-20%	?	-1%
Cc1ncc(CO)c(/C=N/NC(=S)Nc2ccc(F)cc2)c1O	16µM*	10µM*	i	?	?	-29%
CCOC(=O)c1c(C)[nH]c(C(=O)OC(C)C(=O)NCc2ccccc2)c1C (stereo not drawn)	?	-16%	?	-1%	i	-7%
O=C(c1ccccc1)c1cc2cc(Cl)ccc2[nH]1	13%	15%	i	-11%	i	-19%
COC(=O)c1cc(C)cc(=O)o1	-3%	-4%	i	12%	i	4%
O=C(Nc1cccc(/C=C/c2ccccn2)c1)c1ccc(-n2cncn2)c([N+](=O)[O-])c1	16µM*	6.5µM*	?	-26%	?	-14%
O=C(c1cccc(N2C(=O)C3CC=CCC3C2=O)c1)N1CCN(c2ccccc2)CC1 (stereo not drawn)	-2%	-15%	23µM*	-1%	i	-1%
CCOc1ccc(-c2c(C(=O)N/N=C/c3ccccc3)nnn2-c2nonc2N)cc1	-9%	-19%	i	-1%	i	-1%
CC(=O)Nc1ccc(NC(=O)c2nc(SCc3ccccc3C)ncc2Cl)cc1	-29%	-9%	i	·	i	·
CCOc1ccc(N=Cc2ccc(N(C)C)cc2)c(O)c1	15µM*	7.3µM*	?	-15%	?	-21%
Cc1c(NC(=O)C(C)Oc2cccc(F)c2)c(=O)n(-c2ccccc2)n1C (stereo not drawn)	-6%	19%	i	18%	i	-2%[9.24 µM]
COc1cc2ccccc2cc1C(=O)N1CCc2ccccc21	16µM*	15µM*	i	?	?	?
CCCC(=O)Nc1nc2ccc(S(=O)(=O)N3CCCCC3)cc2s1	1.3µM*	1.3µM*	?	4.1µM*	13µM*	?
CCc1nc2c(OCc3cc(Cl)cc(Cl)c3)cccn2c1N(C=O)Cc1ccccc1	26µM*	?	21µM*	?	?	?
CCOC(=O)c1c(NC(=O)COc2ccccc2OCC)sc2c1CC(C)(C)NC2(C)C	6.5µM*	5.8µM*	?	3%	i	-14%
Cc1ccc(C(=O)NCCCNC(=O)c2ccco2)cc1C	9%	4%	i	0%	i	-1%
CCOc1ccc(NC(=O)CN(C)C(=O)c2ccc3nc(CC)c(CC)nc3c2)cc1OCC	2%	-19%	i	2%	?	1%
Cc1ccc2c(c1)c1c(n2CC(O)Cn2c(C)nc3ccccc32)/C(=N\O)CCC1 (stereo not drawn)	23µM*	23µM*	?	?	?	21µM*
Cc1ccc(S(=O)(=O)C2CS(=O)(=O)CC2O)cc1 (stereo not drawn)	1%	0%	i	9%	i	3%
SMILES	TDP1 cell CPT	TDP1 cell noCPT	KB-V1 MDR tox	HT1080 IDH1KD tx	KB-3-1 tox	HT1080NT lethal
COc1cccc(-n2nc(C#N)c(Cl)cc2=O)c1	2.3µM*	2.9µM*	i	15µM*	?	9.2µM*
COc1ccc(N2CCN(CNC(=O)c3ccccc3)CC2)cc1	-11%	17%	i	-6%	i	-4%
C=CCOc1cccn2c(N(C=O)Cc3ccccc3)c(CC)nc12	13µM*	12µM*	i	2%	i	8%
COc1ccc(-c2nc(CSCC(=O)NCCC3=CCCCC3)c(C)o2)cc1OC	?	?	21µM*	-9%	i	-21%
Cc1ccc(-c2ccc(S(=O)(=O)NCC3CCCO3)cc2)cc1 (stereo not drawn)	?	?	?	?	i	-16%
COc1ccc2nc(-c3ccc(N)cc3)[nH]c2c1	?	?	i	-1%	i	-13%
Cc1ccc(NC(=O)Nc2nc3c(s2)CCCCCC3)cc1C	13µM*	13µM*	i	·	i	·
O=C(O)/C=C/c1cccnc1	-5%	16%	i	8%	i	11%
COn1c(SCc2ccc(C)cc2C)nc2ccccc2c1=O	21µM*	18µM*	?	?	?	-27%
O=C(Nc1nnc(COc2ccc(F)cc2)s1)c1cccs1	-14%	-19%	i	?	i	-29%
COc1ccccc1C=Cc1ccnc2ccccc12	?	?	?	0%	?	1%
C=CCn1c(CCn2c3ccccc3c3ccccc32)n[nH]c1=S	-17%	-25%	?	-5%	i	1%
COc1cccc(/C=N/Nc2nnc3c(n2)[nH]c2ccccc23)c1OC	?	?	i	5%	?	0%
CCCCNC(=O)c1cc2c(=O)n3cccc(C)c3nc2n(Cc2ccncc2)c1=N	?	?	i	-12%	i	10%[9.24 µM]
